An excerpt weighted towards active compounds, which were near 8.8% of everything screened.
IL-1B inflam inh: inflammasome signaling inhibition, IL-1 beta readout. THP-1 LPS/ATP IL-1B secretion, AlphaLISA, 16 h; stronger effect = lower value. activity change, % at 57.5 µM. actives 4.7% (n = 360,000). AID 743279; in the data active = activity change below about -50%; inconclusive = mostly about -30% to -49%
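Secreted IL-1B measured by AlphaLISA bead assay after 16 h compound exposure of THP-1 cells; compounds (final up to 57.5 uM) added 1 h before LPS (250 ng/mL) and ATP (1.25 mM) stimulation; lower signal means less secretion.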
HT1080 IDH1KD tx: toxicity to HT-1080 IDH1 knockdown cells (counter line). HT-1080 IDH1 knockdown viability, ATP luminescence, 48 h. Potency, µM (doses to about 46.1 µM), for the others: at the highest dose activity, negative = toxicity, usual class: cytotoxic. actives 2% (n = 360,000). AID 686971;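 note: potency is the fitted concentration of half-maximal effect; 0% = DMSO wells and -100% = cell-free medium wells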
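In this qHTS, HT-1080 cells depleted of IDH1 are exposed for 48 h at 37 °C to compound titrations. Toxicity is scored from CellTiter-Glo luminescence, with DMSO as full viability and medium alone as none.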
HT1080NT lethal: kills 2HG-producing HT-1080-NT fibrosarcoma cells | Potency, µM (titrated, usually from 46.1 µM), inactives show at the highest dose activity, negative = less viability, most hits filed as cytotoxic | AID 686970 | HT-1080-NT fibrosarcoma viability, CellTiter-Glo ATP luminescence, 48 h | actives 1.6% (n = 360,000);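 note: NT is the 2HG producing partner of a matched IDH1 knockdown line; potency is the fitted concentration of half-maximal effect; 0% = DMSO-treated cells and -100% = media-only wells without cells; nearly all actives have a fitted effect of over 55% in size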
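Viability of the 2HG-overproducing fibrosarcoma line after 48 hours of compound exposure at 37 degrees C was determined by luminescence with CellTiter-Glo, and concentration-effect curves were then fitted and categorized.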
KB-V1 MDR tox: KB-V1 MDR subline cytotoxicity; AID 1347076; Potency, µM (top dose mostly 46.1 µM), actives largely listed as cytotoxic; KB-V1 MDR cells viability, CellTiter-Glo, 72 h; actives 3.4% (n = 400,000); note: potency is the fitted concentration of half-maximal effect; nearly all actives have a fitted effect of over 60% in size
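KB-V1 MDR subline cells in DMEM (phenol-red free, 10% FBS) exposed to compounds in qHTS concentration series for 72 h at 37 degrees C. Viability read by CellTiter-Glo luminescence; concentration-effect curves fitted after normalization and correction.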
KB-3-1 cytotox: kills parental KB-3-1 adenocarcinoma cells | KB-3-1 viability, CellTiter-Glo ATP luminescence, 72 h | Potency, µM (series often up to 46.1 µM), usual class: cytotoxic | actives 1.4% (n = 400,000) | AID 1347075; note: potency is the fitted concentration of half-maximal effect; nearly all actives have a fitted effect of over 60% in size
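Cytotoxicity measured as CellTiter-Glo luminescence after 72 h at 37 C. Compound titrations were pinned onto drug-naive KB-3-1 parental adenocarcinoma cells grown in DMEM with 10% FBS, and normalized data fitted to concentration-response curves.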
* marks the source's active call; other numbers are inactive results; i = inactive; ? = inconclusive; . = not tested or not shown. Unless noted, calls come from the whole dose curve; as a rule, active = well fitted curve in the direction sought with a large enough effect; inconclusive = small, poorly fitted or top-dose-only effect, or another doubt; inactive = no such curve, though single readings can be large; an effect the other way counts as inactive or inconclusive. Unless noted, % is set by controls: 0 for no effect and ±100 for the full control effect.

SMILES	IL-1B inflam inh	HT1080 IDH1KD tx	HT1080NT lethal	KB-V1 MDR tox	KB-3-1 cytotox
C/C(=N\Nc1cc(Cl)nc(C)n1)c1ccccc1	-15.7	0.5%	4.3%	i	?
COc1ccc(CCn2c(C)cc(C(=O)CN3C(=O)C(=O)N(Cc4ccco4)C3=O)c2C)cc1	52.1	?	?	i	5.8µM*
Fc1ccccc1CNC(=S)Nc1cccc(C(F)(F)F)c1	-98.1*	-3.4%	-12.5%	?	?
COc1ccc(CN(C)C(=O)c2ccc(OCC(=O)Nc3cccc(C(F)(F)F)c3)c(OC)c2)c(OC)c1	-76.9*	-25.2%	?	?	?
O=C(CC(O)(CC(=O)OCc1ccccc1)C(=O)OCc1ccccc1)OCc1ccccc1	-54.9*	-3.1%	-18.6%	i	i
Cc1ccc2nc3c(cc2c1)CN(Cc1ccco1)C(=NCC1CCCO1)S3 (configuration not stated)	-14.8	-0.1%	10.4%	?	?
Cc1ccc(-n2nc3c([n+]2[O-])CCc2c-3no[n+]2[O-])cc1	-77.6*	29.5%	23.3%	?	?
Cc1ccc(-c2nnc(-c3ccccc3)c(-c3ccccc3)n2)cc1	-7.2	0.9%	7.9%	18.4µM*	i
Cc1cc(C)c(S(=O)(=O)/N=C2/C=C(Sc3ncn[nH]3)C(=O)c3ccccc32)cc1C	-88.5*	4.61µM*	2.91µM*	?	?
COc1ccccc1S(=O)(=O)N1CCN(c2nc(-c3cccs3)nc3ccccc23)CC1	.	0.0%	7.4%	.	.
O=C(Nc1ccccc1N1CCCCC1)C1CCN(C(=O)c2ccc(Cl)cc2)CC1	-71.6*	-4.3%	-5.5%	?	i
O=C(Cc1nc2ccccc2[nH]c1=O)c1ccccc1	-71.7*	-4.0%	-3.9%	i	?
COc1ccc(NC(=O)c2ccc3c(c2)NC(=O)CS3)cc1S(=O)(=O)Nc1ccc(Br)cc1	-24.6	-18.9%	-0.7%	i	i
CN(C)S(=O)(=O)c1cccc(NC(=O)C2Cc3ccccc3CN2C(=O)c2ccco2)c1 (configuration not stated)	-11.1	-5.3%	1.6%	i	i
N#C/C(=C\c1cccc(Oc2ccccc2)c1)C(=O)N1CCOCC1	-99.8*	?	?	i	i
COc1ccc(C(=O)N/C(=C\c2ccccc2)C(=O)Nc2ccc(C(=O)NCC(=O)O)cc2)cc1	-11.3	-10.0%	-8.8%	i	i
Cc1ccc(NC(=S)NC(NC(=O)c2ccccc2)C(Cl)(Cl)Cl)c(C)c1 (configuration not stated)	?	?	?	16.4µM*	?
O=C(NCCc1nc2ccccc2[nH]1)/C(=C/c1ccc2c(c1)OCO2)NC(=O)c1ccccc1	18.4	16.5%	11.8%	i	?
CC(C)Oc1cccc(C(=O)NC(=S)Nc2ccc(N3CCN(C)CC3)cc2)c1	-3.7	-21.8%	-7.3%	i	i
CC(/C=C/c1ccc(N(C)C)cc1)=N/N=C1/NC(=O)CC(C(=O)Nc2ccc(Cl)cc2)S1 (configuration not stated)	-5.9	16.4µM*	?	i	i
CCN(CC)c1nc(C(N)=O)cc(-c2ccccc2)n1	-72.9*	?	-23.5%	i	i
C(=N\Nc1ccccn1)/c1c[nH]c2ccccc12	-94.8*	-1.4%	-0.3%	?	i
CNCCCCOc1ccccc1-c1ccccc1	?	?	-18.7%	?	?
CCOC(=O)C1=C(N)Oc2ccc3ccccc3c2C1c1cccnc1 (configuration not stated)	-9.8	-21.0%	?	11.2µM*	?
O=C(N/N=C/c1cc([N+](=O)[O-])ccc1O)Nc1ccccc1	110.8	16.4µM*	?	i	?
SMILES	IL-1B inflam inh	HT1080 IDH1KD tx	HT1080NT lethal	KB-V1 MDR tox	KB-3-1 cytotox
CCC(=O)Nc1ccc(/C(C)=N/NC(=O)c2c(Br)c(C)nn2C)cc1	-2.6	-7.6%	-4.3%	7.31µM*	i
CC(C)c1ccc(C(C)NC(=S)NC2CCCCC2)cc1 (configuration not stated)	0.0	-1.3%	-3.3%	?	?
CC(C(=O)Nc1ccccc1-c1ccccc1)N1CCN(C(=O)c2ccccc2)CC1 (configuration not stated)	37.7	1.1%	0.0%	i	i
CCOc1ccc(C(C)=O)cc1N1C(=O)C2C3C=CC(C3=C(C)C)C2C1=O (configuration not stated)	7.0	-0.3%	7.6%	16.4µM*	i
C=CCNC(=O)C1CC1(c1ccccc1)c1ccccc1 (configuration not stated)	0.0	-8.6%	6.0%	18.4µM*	i
Cc1cc(NCc2ccccc2)nc(-c2ccccc2O)n1	-6.2	-23.0%	-15.1%	16.4µM*	?
CC1(C(=O)Nc2ccc3c(c2)OCCO3)CSCC(=O)N1CC(F)(F)F (configuration not stated)	24.3	4.1%	16.3%	i	i
Nc1c(-c2ccccc2)c(CSc2nc3ccccc3[nH]2)nn1-c1ccc(Cl)cc1	?	-0.4%	5.5%	i	?
Cc1cc(C)n2nc(SCC3COc4ccccc4O3)nc2n1 (configuration not stated)	-6.0	-11.2%	-2.2%	23.1µM*	i
Cc1ccc(N=Cc2c(C)[nH]n(-c3nc4ccccc4[nH]3)c2=O)cc1	8.0	3.26µM*	2.91µM*	6.51µM*	8.2µM*
O=S(=O)(c1cccc2ccccc12)N1CCSC1	24.4	0.6%	-4.5%	i	i
CC(/C=C/c1ccccc1)=N\NC(=S)NC(C)C	-10.5	0.2%	-6.1%	i	i
Nc1cccc2cccc([N+](=O)[O-])c12	5.6	-21.3%	-7.0%	i	i
O=C(NCc1ccccc1Cl)c1ccc2c(c1)OCO2	-14.9	18.9%	7.7%	i	i
Cc1cccc(NC(=O)CSCC(=O)Nc2cc(Cl)ccc2N2CCN(C)CC2)c1	-79.2*	14.6µM*	14.6µM*	i	i
CCN(Cc1ccccc1)C(=O)C1CCC(CNS(=O)(=O)c2ccc3c(c2)CCCC(=O)N3)CC1 (configuration not stated)	.	.	.	i	?
CCOC(=O)c1cnn(-c2cccc(F)c2)c1C1CCNCC1	.	.	.	i	i
NNC(=O)c1ccc(Cn2cccn2)o1	14.2	-1.9%	-0.8%	i	i
COc1ccc2cc3c(N)nn(C(=O)Cc4c[nH]c5ccccc45)c3nc2c1	-97.9*	?	?	i	?
CCC(C)(C)C1CCC2(CC1)NC(=O)N(CC(=O)NCCc1ccc(OC)c(OC)c1)C2=O (configuration not stated)	-27.4	-15.7%	-8.0%	16.4µM*	?
CCOc1ccc(C2C(C(=O)Nc3ccc(OC)cc3)=C(C)Nc3nc(SCc4ccc(Cl)cc4)nn32)cc1 (configuration not stated)	.	.	.	i	i

High-throughput results: PubChem BioAssay, National Center for Advancing Translational Sciences (NCATS)
